# In publication PMC7862700, “An all-to-all approach to the identification of sequence-specific readers for epigenetic DNA modifications on cytosine”:
# Legend:
# Experiment in all cases: DAPPL (digital affinity profiling via proximity ligation, sequencing); 10 mM Tris-HCl pH 7.5, 50 mM NaCl, 1 mM DTT, 4% glycerol, room temperature, 30 min; GST-TFs on glutathione beads, 16-mer random dsDNA library, 0.1% formaldehyde crosslink after washing; high values mean tight binding
# FLI1 = molecular target: T1, FLI1 (Homo sapiens, UniProt Q01543 1-452); conditions: protein: recombinant; tags: N-terminal GST; dsDNA, one strand shown
# T1 sequence: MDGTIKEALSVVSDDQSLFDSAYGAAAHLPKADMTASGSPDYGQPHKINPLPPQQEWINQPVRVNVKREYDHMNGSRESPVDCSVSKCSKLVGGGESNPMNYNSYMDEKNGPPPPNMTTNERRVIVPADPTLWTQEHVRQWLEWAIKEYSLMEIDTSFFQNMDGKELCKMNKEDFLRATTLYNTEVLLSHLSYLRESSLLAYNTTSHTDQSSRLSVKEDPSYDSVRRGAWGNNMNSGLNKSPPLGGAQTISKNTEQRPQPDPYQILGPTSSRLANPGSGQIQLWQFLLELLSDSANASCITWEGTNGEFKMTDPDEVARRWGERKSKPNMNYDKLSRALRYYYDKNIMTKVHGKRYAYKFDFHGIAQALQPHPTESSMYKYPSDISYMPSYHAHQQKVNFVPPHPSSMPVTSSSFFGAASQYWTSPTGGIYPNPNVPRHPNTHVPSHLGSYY
# Procedure, shortened: (§1)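 Pools of DNA-barcoded human transcription factors, expressed in yeast as GST fusions on glutathione beads and combined with a tag-only sample, were incubated with 200 nmole of a 16-mer random double-stranded DNA library. Incubation took 30 min at room temperature in Tris/NaCl/DTT/glycerol buffer and was followed by washing, 0.1% formaldehyde crosslinking, proximity ligation (BsaI/T4 ligase, 1 h, 37 °C), PCR amplification and sequencing on an Illumina NextSeq500. Binding signal is the ratio of a hexamer's read frequency for a factor to its frequency for the tag-only sample.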
# ELK1 = molecular target: T2, ELK1 (Homo sapiens, UniProt P19419 1-428); conditions: protein: recombinant; tags: N-terminal GST; dsDNA, one strand shown
# T2 sequence: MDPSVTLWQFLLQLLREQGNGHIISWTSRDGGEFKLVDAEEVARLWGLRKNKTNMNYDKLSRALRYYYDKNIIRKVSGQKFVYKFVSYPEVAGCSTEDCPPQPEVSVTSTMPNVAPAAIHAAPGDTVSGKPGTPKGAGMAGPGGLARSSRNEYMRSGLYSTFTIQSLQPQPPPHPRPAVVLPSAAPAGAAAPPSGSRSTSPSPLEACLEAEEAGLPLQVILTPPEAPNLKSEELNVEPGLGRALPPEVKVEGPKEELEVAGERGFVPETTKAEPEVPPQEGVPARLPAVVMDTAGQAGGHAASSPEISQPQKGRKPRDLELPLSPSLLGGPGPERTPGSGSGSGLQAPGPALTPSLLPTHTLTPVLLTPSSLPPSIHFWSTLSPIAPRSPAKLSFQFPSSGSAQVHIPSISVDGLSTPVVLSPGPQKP
# Procedure, shortened: as §1
# GABPA = molecular target: T3, GABPA (Homo sapiens, UniProt Q06546 1-454); conditions: protein: recombinant; tags: N-terminal GST; dsDNA, one strand shown
# T3 sequence: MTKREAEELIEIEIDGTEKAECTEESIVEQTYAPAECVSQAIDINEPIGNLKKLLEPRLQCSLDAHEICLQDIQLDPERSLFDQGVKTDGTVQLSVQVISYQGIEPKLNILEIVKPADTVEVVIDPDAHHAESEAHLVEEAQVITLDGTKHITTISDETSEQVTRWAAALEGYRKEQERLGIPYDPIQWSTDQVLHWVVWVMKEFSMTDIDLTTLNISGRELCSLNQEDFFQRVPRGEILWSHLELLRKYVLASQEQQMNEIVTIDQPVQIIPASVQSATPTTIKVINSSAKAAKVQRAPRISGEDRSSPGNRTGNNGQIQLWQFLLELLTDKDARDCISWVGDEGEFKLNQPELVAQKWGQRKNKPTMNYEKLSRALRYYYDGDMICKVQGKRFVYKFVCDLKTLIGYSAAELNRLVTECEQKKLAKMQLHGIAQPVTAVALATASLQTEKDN
# Procedure, shortened: as §1
# ERG = molecular target: T4, ERG (Homo sapiens, UniProt P11308 1-479); conditions: protein: recombinant; tags: N-terminal GST; dsDNA, one strand shown
# T4 sequence: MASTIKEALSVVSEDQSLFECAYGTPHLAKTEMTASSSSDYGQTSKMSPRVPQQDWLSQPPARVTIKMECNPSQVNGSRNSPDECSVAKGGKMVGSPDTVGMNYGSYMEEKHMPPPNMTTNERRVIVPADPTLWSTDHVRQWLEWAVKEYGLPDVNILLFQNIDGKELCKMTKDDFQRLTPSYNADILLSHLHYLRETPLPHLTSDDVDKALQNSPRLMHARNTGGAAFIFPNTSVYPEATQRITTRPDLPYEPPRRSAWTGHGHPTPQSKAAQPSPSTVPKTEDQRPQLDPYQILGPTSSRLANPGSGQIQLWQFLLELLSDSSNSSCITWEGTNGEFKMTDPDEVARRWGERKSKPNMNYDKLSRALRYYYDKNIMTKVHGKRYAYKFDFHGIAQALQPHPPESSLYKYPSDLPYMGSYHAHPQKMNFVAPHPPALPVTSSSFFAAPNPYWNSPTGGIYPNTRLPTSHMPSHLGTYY
# Procedure, shortened: as §1
# ELF1 = ELF1 (Homo sapiens, UniProt P32519 1-619); conditions: protein: recombinant; tags: N-terminal GST; dsDNA, one strand shown
# Procedure, shortened: as §1
# EHF = molecular target: T5, EHF (Homo sapiens, UniProt Q9NZC4 1-300); conditions: protein: recombinant; tags: N-terminal GST; dsDNA, one strand shown
# T5 sequence: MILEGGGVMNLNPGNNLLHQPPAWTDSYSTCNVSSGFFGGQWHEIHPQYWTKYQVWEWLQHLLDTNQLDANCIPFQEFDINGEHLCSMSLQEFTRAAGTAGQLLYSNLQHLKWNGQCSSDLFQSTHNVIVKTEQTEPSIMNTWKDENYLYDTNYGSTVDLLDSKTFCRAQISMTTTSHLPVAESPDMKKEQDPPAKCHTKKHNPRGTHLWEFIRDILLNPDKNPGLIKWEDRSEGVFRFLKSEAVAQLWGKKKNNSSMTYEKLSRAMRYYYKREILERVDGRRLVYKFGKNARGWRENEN
# Procedure, shortened: as §1
# SPI1 = SPI1 (Homo sapiens, UniProt P17947 1-270); conditions: protein: recombinant; tags: N-terminal GST; dsDNA, one strand shown
# Procedure, shortened: as §1
# SPIB = SPIB (Homo sapiens, UniProt Q01892 1-262); conditions: protein: recombinant; tags: N-terminal GST; dsDNA, one strand shown
# Procedure, shortened: as §1
# ELK3 = molecular target: T6, ELK3 (Homo sapiens, UniProt P41970 1-407); conditions: protein: recombinant; tags: N-terminal GST; dsDNA, one strand shown
# T6 sequence: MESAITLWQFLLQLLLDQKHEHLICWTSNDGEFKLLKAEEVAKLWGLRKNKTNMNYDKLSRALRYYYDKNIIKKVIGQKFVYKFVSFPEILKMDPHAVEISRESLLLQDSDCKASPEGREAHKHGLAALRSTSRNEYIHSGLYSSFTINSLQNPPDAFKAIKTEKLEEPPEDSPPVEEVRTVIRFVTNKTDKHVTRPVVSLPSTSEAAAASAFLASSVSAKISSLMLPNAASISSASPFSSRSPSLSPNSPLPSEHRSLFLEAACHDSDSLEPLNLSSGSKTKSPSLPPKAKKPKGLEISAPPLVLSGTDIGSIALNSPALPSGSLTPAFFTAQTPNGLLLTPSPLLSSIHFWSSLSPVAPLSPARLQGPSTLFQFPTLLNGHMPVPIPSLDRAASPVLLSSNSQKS
# Procedure, shortened: as §1
# FEV = molecular target: T7, FEV (Homo sapiens, UniProt Q99581 1-238); conditions: protein: recombinant; tags: N-terminal GST; dsDNA, one strand shown
# T7 sequence: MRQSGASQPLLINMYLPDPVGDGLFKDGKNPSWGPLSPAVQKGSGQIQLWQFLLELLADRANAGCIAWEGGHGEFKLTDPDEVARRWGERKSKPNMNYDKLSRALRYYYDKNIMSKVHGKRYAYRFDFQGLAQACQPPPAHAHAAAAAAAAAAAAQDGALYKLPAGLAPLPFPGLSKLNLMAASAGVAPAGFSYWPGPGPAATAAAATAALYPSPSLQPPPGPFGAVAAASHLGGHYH
# Procedure, shortened: as §1
# ETV5 = ETV5 (Homo sapiens, UniProt P41161 1-510); conditions: protein: recombinant; tags: N-terminal GST; dsDNA, one strand shown
# Procedure, shortened: as §1
# HSF1 = HSF1 (Homo sapiens, UniProt Q00613 1-529); conditions: protein: recombinant; tags: N-terminal GST; chain copies: 3; dsDNA, one strand shown
# Procedure, shortened: as §1
# SPIC = molecular target: T8, SPIC (Homo sapiens, UniProt Q8N5J4 1-248); conditions: protein: recombinant; tags: N-terminal GST; dsDNA, one strand shown
# T8 sequence: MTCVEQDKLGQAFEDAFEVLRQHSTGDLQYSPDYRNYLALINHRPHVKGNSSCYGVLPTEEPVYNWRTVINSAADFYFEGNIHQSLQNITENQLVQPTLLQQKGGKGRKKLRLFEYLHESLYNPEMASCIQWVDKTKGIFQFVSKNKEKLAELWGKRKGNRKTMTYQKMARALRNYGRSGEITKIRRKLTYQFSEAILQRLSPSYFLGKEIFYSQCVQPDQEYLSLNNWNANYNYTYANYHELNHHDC
# Procedure, shortened: as §1
# ELF4 = ELF4 (Homo sapiens, UniProt Q99607 1-663); conditions: protein: recombinant; tags: N-terminal GST; dsDNA, one strand shown
# Procedure, shortened: as §1
# ELK4 = molecular target: T9, ELK4 (Homo sapiens, UniProt P28324-2 1-405); conditions: protein: recombinant; tags: N-terminal GST; dsDNA, one strand shown
# T9 sequence: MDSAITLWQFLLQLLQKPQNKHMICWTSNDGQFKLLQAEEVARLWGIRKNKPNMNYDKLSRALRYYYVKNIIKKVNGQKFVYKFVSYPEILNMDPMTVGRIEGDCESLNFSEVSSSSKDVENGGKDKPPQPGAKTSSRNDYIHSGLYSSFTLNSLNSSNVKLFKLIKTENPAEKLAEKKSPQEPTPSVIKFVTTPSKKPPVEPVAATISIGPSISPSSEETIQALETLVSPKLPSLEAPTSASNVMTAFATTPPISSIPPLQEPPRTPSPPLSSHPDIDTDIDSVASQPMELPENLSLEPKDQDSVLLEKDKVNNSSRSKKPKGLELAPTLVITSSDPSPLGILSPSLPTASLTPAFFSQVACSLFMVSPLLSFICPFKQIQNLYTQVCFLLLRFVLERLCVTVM
# Procedure, shortened: as §1
# ETV2 = molecular target: T10, ETV2 (Homo sapiens, UniProt O00321 1-342); conditions: protein: recombinant; tags: N-terminal GST; dsDNA, one strand shown
# T10 sequence: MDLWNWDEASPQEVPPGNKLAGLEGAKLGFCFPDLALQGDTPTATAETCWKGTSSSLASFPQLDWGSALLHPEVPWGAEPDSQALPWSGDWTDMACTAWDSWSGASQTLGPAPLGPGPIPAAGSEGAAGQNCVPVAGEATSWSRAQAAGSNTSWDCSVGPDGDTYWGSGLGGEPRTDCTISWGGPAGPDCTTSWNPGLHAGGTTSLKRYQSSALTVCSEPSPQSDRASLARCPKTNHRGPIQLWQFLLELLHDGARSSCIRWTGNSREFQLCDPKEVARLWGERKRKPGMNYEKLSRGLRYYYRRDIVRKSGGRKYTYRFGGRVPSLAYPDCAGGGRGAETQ
# Procedure, shortened: as §1
# ELF3 = molecular target: T11, ELF3 (Homo sapiens, UniProt P78545 1-371); conditions: protein: recombinant; tags: N-terminal GST; dsDNA, one strand shown
# T11 sequence: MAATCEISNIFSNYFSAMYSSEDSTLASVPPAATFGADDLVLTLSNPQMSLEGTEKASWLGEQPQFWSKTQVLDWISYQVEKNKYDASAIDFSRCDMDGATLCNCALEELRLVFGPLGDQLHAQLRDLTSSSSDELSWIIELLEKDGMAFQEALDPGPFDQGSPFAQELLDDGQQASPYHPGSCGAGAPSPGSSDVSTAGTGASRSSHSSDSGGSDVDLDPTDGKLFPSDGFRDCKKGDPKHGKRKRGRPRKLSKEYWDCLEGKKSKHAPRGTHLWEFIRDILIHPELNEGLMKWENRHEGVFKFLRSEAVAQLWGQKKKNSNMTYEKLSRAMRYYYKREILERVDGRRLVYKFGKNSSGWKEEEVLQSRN
# Procedure, shortened: as §1
# CRX = CRX (Homo sapiens, UniProt O43186 1-299); conditions: protein: recombinant; tags: N-terminal GST; dsDNA, one strand shown
# Procedure, shortened: as §1
# ETV1 = ETV1 (Homo sapiens, UniProt P50549 1-477); conditions: protein: recombinant; tags: N-terminal GST; dsDNA, one strand shown
# Procedure, shortened: as §1
# Sequence of ELF4 (Q99607 whole entry): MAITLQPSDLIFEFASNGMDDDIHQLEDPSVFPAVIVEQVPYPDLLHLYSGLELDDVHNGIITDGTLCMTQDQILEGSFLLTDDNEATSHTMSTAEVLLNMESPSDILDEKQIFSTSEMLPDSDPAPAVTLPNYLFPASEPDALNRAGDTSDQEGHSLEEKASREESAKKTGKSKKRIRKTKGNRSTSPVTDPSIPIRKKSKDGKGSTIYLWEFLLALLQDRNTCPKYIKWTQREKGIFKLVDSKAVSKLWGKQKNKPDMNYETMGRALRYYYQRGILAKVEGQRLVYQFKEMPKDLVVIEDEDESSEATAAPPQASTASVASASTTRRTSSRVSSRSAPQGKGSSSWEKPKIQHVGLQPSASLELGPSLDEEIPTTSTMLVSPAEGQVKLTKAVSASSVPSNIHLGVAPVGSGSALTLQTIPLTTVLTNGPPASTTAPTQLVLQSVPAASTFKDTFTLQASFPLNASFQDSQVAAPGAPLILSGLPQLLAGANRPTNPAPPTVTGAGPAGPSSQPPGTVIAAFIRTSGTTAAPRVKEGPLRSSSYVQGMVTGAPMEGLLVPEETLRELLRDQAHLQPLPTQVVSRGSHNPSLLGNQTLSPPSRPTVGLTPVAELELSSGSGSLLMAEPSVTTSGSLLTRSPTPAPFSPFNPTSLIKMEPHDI
# Sequence of SPIB (Q01892 whole entry): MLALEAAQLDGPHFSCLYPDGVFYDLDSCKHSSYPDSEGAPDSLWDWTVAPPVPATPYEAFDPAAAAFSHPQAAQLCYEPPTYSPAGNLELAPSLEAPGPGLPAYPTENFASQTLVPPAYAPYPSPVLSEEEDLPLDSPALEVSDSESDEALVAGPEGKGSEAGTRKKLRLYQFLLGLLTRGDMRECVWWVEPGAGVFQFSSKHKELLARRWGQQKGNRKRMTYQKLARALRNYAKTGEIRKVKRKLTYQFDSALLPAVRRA
# Sequence of ETV5 (P41161 whole entry): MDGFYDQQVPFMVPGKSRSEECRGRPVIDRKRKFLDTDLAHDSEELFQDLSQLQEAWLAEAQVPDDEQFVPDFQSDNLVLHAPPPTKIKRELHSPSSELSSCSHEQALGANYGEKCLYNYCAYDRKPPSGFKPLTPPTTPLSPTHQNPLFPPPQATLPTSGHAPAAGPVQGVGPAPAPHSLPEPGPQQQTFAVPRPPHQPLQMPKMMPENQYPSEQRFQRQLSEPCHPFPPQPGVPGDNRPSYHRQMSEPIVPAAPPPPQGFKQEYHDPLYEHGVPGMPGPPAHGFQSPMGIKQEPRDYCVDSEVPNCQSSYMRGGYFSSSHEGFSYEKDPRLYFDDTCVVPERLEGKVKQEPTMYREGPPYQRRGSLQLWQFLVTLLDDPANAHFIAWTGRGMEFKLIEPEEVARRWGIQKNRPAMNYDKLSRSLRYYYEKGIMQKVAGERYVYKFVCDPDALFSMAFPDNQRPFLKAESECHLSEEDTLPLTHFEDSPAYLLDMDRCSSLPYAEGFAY
# Sequence of HSF1 (Q00613 whole entry): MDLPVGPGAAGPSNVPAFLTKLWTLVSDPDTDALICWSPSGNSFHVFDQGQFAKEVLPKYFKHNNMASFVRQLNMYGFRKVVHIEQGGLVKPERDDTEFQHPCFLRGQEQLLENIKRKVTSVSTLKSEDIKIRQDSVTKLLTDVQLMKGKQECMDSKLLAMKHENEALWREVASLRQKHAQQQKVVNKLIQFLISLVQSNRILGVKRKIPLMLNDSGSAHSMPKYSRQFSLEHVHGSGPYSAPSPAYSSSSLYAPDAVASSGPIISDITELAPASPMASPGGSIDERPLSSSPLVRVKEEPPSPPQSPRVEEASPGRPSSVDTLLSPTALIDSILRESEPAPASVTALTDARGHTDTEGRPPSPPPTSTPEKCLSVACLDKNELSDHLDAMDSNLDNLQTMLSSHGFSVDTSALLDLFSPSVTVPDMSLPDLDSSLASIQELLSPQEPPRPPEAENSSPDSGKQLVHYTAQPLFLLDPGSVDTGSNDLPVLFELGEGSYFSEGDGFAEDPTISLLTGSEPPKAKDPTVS
# Sequence of ELF1 (P32519 whole entry): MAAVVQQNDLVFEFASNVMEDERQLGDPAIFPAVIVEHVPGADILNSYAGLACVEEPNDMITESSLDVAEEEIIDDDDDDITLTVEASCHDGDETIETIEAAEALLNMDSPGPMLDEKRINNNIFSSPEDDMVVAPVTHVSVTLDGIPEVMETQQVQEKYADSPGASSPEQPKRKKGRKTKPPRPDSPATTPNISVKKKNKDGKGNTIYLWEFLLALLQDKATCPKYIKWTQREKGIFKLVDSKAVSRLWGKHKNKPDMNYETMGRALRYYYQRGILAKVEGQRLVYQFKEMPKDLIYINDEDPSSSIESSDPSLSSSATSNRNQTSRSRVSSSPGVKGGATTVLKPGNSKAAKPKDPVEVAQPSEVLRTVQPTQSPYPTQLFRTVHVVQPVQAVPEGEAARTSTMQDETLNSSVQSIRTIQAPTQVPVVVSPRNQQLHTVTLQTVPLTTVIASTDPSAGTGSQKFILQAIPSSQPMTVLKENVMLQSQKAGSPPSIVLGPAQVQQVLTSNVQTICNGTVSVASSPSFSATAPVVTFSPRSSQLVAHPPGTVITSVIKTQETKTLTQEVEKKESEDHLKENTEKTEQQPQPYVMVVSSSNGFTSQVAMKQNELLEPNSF
# Sequence of CRX (O43186 whole entry): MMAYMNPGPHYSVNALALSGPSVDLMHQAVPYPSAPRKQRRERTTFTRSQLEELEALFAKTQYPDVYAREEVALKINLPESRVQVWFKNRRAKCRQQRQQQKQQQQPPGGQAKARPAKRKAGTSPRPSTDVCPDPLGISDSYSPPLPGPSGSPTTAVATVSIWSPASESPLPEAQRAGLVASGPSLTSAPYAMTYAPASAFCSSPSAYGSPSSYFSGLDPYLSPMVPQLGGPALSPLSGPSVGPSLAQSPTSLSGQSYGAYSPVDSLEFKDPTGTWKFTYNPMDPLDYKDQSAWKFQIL
# Sequence of ETV1 (P50549 whole entry): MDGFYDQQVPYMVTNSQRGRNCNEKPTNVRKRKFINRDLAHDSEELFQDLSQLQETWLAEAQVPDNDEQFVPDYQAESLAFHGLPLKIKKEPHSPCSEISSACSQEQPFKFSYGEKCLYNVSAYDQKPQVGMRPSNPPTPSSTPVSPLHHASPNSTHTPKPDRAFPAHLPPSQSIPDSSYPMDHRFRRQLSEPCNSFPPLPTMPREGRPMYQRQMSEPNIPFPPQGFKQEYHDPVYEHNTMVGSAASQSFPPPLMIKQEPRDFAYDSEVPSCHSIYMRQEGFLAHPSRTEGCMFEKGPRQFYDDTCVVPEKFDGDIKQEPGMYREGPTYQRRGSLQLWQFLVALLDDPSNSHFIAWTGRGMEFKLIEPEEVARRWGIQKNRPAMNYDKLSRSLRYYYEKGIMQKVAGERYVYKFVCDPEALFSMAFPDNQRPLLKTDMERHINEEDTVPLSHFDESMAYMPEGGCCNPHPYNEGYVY
sequence,measurement,setting,value
TCACAC,binding signal,FLI1,"1.31 fold enrichment (6-mer frequency, TF over GST control)"
same,binding signal,ELK1,"1.19 fold enrichment (6-mer frequency, TF over GST control)"
same,binding signal,GABPA,"1.34 fold enrichment (6-mer frequency, TF over GST control)"
same,binding signal,ERG,"1.31 fold enrichment (6-mer frequency, TF over GST control)"
same,binding signal,ELF1,"1.32 fold enrichment (6-mer frequency, TF over GST control)"
same,binding signal,EHF,"1.3 fold enrichment (6-mer frequency, TF over GST control)"
same,binding signal,SPI1,"1.23 fold enrichment (6-mer frequency, TF over GST control)"
same,binding signal,SPIB,"1.29 fold enrichment (6-mer frequency, TF over GST control)"
same,binding signal,ELK3,"1.46 fold enrichment (6-mer frequency, TF over GST control)"
same,binding signal,FEV,"1.35 fold enrichment (6-mer frequency, TF over GST control)"
same,binding signal,ETV5,"1.31 fold enrichment (6-mer frequency, TF over GST control)"
same,binding signal,HSF1,"1.06 fold enrichment (6-mer frequency, TF over GST control)"
same,binding signal,SPIC,"1.24 fold enrichment (6-mer frequency, TF over GST control)"
same,binding signal,ELF4,"1.36 fold enrichment (6-mer frequency, TF over GST control)"
same,binding signal,ELK4,"1.31 fold enrichment (6-mer frequency, TF over GST control)"
same,binding signal,ETV2,"1.29 fold enrichment (6-mer frequency, TF over GST control)"
same,binding signal,ELF3,"1.19 fold enrichment (6-mer frequency, TF over GST control)"
same,binding signal,CRX,"1.07 fold enrichment (6-mer frequency, TF over GST control)"
same,binding signal,ETV1,"1.33 fold enrichment (6-mer frequency, TF over GST control)"
